# MITF TRPM1 inh: inhibitors of MITF-dependent TRPM1 promoter reporter, primary screen, cell-based, SK-MEL-5, single point, luciferase. inhibition, % at 12.5 µM. hit rate 0.83% among 330,000. SK-MEL-5 TRPM1 promoter luciferase, 24 h. AID 488899, 2010;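 active = mean inhibition across replicates of 60% or more, whatever share of single replicates reaches that level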
# PAX8 inh HTS: inhibitors of PAX8-driven TPO luciferase reporter, primary screen, RMG-I cells, single concentration; SteadyGlo, 24 h; inhibition, % at 12.6 µM; hit rate 1.2% among 360,000; AID 652154, 2013;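 active = mean replicate inhibition at least 60% with every replicate also reaching 60%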;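 also: luciferase light reporting Pax8 driven TPO promoter activity; plate controls were median of neutral control wells for no effect and mitoxantrone controls for full effect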
# Peg3 promoter: Peg3 promoter-driven luciferase inhibitors, primary screen, cell-based, HeLa, luciferase luminescence. HeLa PEG-Prom luciferase reporter, overnight. inhibition, % at 20 µM. hit rate 1.7% among 360,000. AID 588405, 2011;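 active = inhibition of at least 50% at 20 µM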
# HIF-2a block: HIF-2a reporter inhibitors, primary screen, luminescence, 786-0 RCC cells | AID 624352, 2012 | hit rate 0.72% among 360,000 | inhibition, % at 18.8 µM | 786-0 RCC cells HIF-2a reporter, luciferase luminescence, overnight;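 active = inhibition of the luminescence signal of 40% or more relative to plate controls, in a single-dose primary screen at 18.75 µM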
# Shn3 3UTR inh: reduction of Shn3 3'UTR firefly luciferase signal, primary screen, Schnurri-3 inhibitor project, cell-based, Clone20 osteoblasts, set 2; hit rate 0.52% among 360,000; Clone20 osteoblast Shn3 3'UTR firefly luciferase, 24 h; inhibition, % at 12.5 µM; AID 588674, 2011;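 active = mean inhibition of at least 75% with every replicate also reaching 75%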;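 also: 0% = median of neutral control wells and 100% = pilot-screen positive control compound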
# LMP1 NFkB inh: EBV LMP1-driven NF-kappaB luciferase reporter inhibitors, primary screen, cell-based, luminescence, single point | LMP1-induced NF-kappaB luciferase reporter cells | inhibition, % at 12.5 µM | hit rate 0.69% among 350,000; in the data active = inhibition above about 41%;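 also: 0% = neutral control wells and 100% = reference inhibitor control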
# Mdm2 MdmX conf: retested Mdm2-MdmX interaction blockers, confirmation, cell-based, luminescence, single concentration, set 2; shares compounds with HIF-2a block; SaOS-2 split-luciferase Mdm2/MdmX complementation; inhibition, % at 8 µM; hit rate 99% among 740;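 active = mean inhibition of the luminescence signal across two replicates at or above 26 percent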
# Target sequence (O15151 whole entry, looked up): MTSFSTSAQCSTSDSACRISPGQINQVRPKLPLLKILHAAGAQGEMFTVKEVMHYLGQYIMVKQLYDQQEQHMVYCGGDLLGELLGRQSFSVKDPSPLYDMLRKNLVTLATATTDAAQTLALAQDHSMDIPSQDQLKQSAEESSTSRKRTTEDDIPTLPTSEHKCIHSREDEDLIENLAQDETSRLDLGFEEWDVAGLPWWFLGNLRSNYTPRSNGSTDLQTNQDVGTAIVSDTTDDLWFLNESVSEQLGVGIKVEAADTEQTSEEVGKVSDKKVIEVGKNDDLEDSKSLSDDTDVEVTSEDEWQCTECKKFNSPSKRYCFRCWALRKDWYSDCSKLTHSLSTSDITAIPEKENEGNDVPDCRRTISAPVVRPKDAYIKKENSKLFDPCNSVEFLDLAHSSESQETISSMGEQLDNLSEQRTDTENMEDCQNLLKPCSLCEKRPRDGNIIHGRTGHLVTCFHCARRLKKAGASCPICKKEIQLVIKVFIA
# Target sequence (Q00987 whole entry, looked up): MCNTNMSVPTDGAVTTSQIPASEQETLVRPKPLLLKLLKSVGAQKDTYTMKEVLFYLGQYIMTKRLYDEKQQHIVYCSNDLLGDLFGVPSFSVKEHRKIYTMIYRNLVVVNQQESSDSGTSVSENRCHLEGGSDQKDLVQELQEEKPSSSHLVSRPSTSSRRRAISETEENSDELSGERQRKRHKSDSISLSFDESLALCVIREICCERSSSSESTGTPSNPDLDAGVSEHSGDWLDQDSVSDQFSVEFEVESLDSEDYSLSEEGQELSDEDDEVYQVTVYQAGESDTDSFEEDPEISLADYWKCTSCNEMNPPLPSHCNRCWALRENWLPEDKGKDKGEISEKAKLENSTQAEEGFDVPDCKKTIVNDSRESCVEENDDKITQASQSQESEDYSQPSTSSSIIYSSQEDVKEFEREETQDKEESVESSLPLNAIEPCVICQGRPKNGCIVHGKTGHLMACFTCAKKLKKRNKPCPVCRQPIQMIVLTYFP
# HIF-2a inh conf: HIF-2a reporter inhibitor retest, confirmation, luminescence, 786-0 RCC cells; shares compounds with HIF-2a block; HIF-2a luciferase reporter luminescence, overnight; inhibition, % at 18.8 µM; hit rate 56% among 1,800; AID 651580, 2012;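 active = mean inhibition across four replicates of at least 40 percent at the single tested concentration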
# HIF-1a counter: HIF-1a luciferase reporter signal reduction – MiaPaCa-2 cells, single concentration, counter-screen for HIF-2a inhibitor project, confirmation | hit rate 72% among 1,800 | shares compounds with HIF-2a block | inhibition, % at 18.8 µM | MiaPaCa-2 HIF-1a luciferase reporter, desferoxamine, overnight;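 active = mean inhibition of the reporter signal across four replicates at the single tested dose of 50% or more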
# Starred values were filed as active, the others as inactive; · = not tested or not shown. Compounds with a hit are over-represented: about 2.8% of the library has one in this group of screens.
SMILES,MITF TRPM1 inh,PAX8 inh HTS,Peg3 promoter,HIF-2a block,Shn3 3UTR inh,LMP1 NFkB inh,HIF-2a inh conf,HIF-1a counter,others
COc1ccc(C(=O)/C=C/C(=O)N(Cc2ccccc2)C(C(=O)NC2CCCCC2)c2ccncc2)c(O)c1 (stereo not given),-0.8,36.9,14.5,40.5*,-13.6,-1.3,5.3,47.6,
COc1ccc(-c2cc3nc(C)c(CCC(=O)N4CCN(c5ccccn5)CC4)c(C)n3n2)c(OC)c1,1.6,-18.8,22.1,4.6,-10.2,10.3,·,·,
CC(=O)c1c(C)oc2ccc(N(C(C)=O)S(=O)(=O)c3ccc(Cl)c([N+](=O)[O-])c3)cc12,65.0*,·,104.3*,69.1*,-9.9,30.8,-1.2,107.0*,
CC(SC#N)C(=O)C12CC3CC(CC(C3)C1)C2 (stereo not given),5.7,-2.9,35.8,46.1*,2.2,-10.8,23.8,12.1,
COc1ccc(-c2oc3c(OC)c(OC)c(OC)c(O)c3c(=O)c2OC)cc1OC,·,·,42.0,-4.9,19.7,11.2,·,·,Mdm2 MdmX conf=74.0*
COC(=O)c1c(NC(=O)COc2ccc(Cl)cc2)sc2c1CC(C)(C)NC2(C)C,81.6*,5.7,98.7*,52.0*,74.4,-128.1,9.1,99.2*,
CCOC(=O)C1CCCCN1C(=O)CCc1c(C)nc2ncnn2c1C (stereo not given),27.4,·,4.5,62.8*,13.8,6.7,49.3*,28.3,
Cn1c(=O)[nH]c(=O)c2[nH]c(N(Cc3ccccc3)Cc3ccccc3)nc21,4.3,·,24.4,40.8*,4.1,1.8,10.8,-7.2,
C[C@@H]1CCCCO[C@H](CN(C)Cc2ccccc2)[C@H](C)CN([C@H](C)CO)C(=O)c2cc(NC(=O)CCC(F)(F)F)ccc2O1,·,-5.7,·,·,·,·,·,·,
C[C@@H]1CN([C@H](C)CO)C(=O)c2cc(NC(=O)c3ccncc3)ccc2O[C@H]1CN(C)Cc1ccc(C(=O)O)cc1,·,11.8,·,·,·,·,·,·,
COc1ccc(F)cc1CSc1nnnn1-c1ccc(O)cc1,10.1,25.5,17.0,13.9,32.1,-6.4,·,·,
CCS(=O)(=O)NCC[C@H]1CC[C@H](NC(=O)Nc2ccccc2)[C@@H](CO)O1,·,-13.4,·,·,·,·,·,·,
CCOC(=O)c1cc([N+](=O)[O-])cc([N+](=O)[O-])c1Sc1ncnc2nc[nH]c12,106.6*,25.3,98.3*,83.2*,95.7*,-5.3,61.0*,107.1*,
Cn1c(SC2=CS(=O)(=O)c3ccccc32)nc2ccccc21,65.1*,·,98.8*,90.8*,46.2,-60.6,-9.1,77.0*,
COc1ccc2c3c(n(C)c2c1)[C@H](CO)NCC31CCN(C(=O)Nc2ccc(F)cc2F)CC1,·,12.7,·,·,·,·,·,·,
c1ccc(CNc2nc(-c3ccccc3)nc3ccccc23)cc1,-8.9,-28.2,14.8,-1.6,3.8,-0.3,·,·,
CCOC(=O)COc1ccc(S(=O)(=O)Nc2cccc(SC)c2)cc1,-2.8,·,0.7,50.2*,5.8,7.1,18.1,-0.8,
Nc1nc(F)nc2c1ncn2[C@@H]1O[C@H](CO)[C@@H](O)[C@H]1O,92.8*,107.6*,94.6*,56.7*,95.7*,91.1*,55.4*,106.6*,
CCOC(=O)C(C(=O)OCC)C(C(=O)OCC)N1CCOCC1 (stereo not given),96.0*,·,106.0*,90.0*,40.7,33.9,97.8*,107.0*,
C[C@H](NC(=O)C[C@H]1CC[C@@H](NC(=O)C2CCOCC2)[C@@H](CO)O1)c1ccccc1,·,0.9,·,·,·,·,·,·,
N#CC(C#N)=C1C=CC=CN1/C(=C\c1ccco1)C(=O)c1ccc(-c2ccccc2)cc1,72.7*,92.4*,109.6*,82.9*,15.8,-31.7,96.5*,106.3*,
Cc1nc2cc(-c3cccc(F)c3)nn2c(C)c1CCC(=O)N1CCN(c2ccccn2)CC1,26.6,-18.4,-36.6,72.0*,14.5,3.6,81.0*,59.2*,
CCC1CCCCN1CCCNC(=O)C1CCN(Cc2nc(-c3ccc(Cl)cc3)oc2C)CC1 (stereo not given),99.5*,·,79.7*,15.8,-11.9,-68.3,·,·,Mdm2 MdmX conf=102.5*
CO[C@H]1CN(C)C(=O)c2ccc(NS(=O)(=O)c3ccc(C)cc3)cc2OC[C@H](C)N(C)C[C@H]1C,·,-3.3,·,·,·,·,·,·,
CCOC(=O)N1CCN(C(=O)C[C@@H]2C[C@@]3(C(=O)OCC)CCC=C3N(Cc3ccc(Cl)cc3Cl)C2=O)CC1,·,12.3,·,-2.6,·,·,·,·,
SMILES,MITF TRPM1 inh,PAX8 inh HTS,Peg3 promoter,HIF-2a block,Shn3 3UTR inh,LMP1 NFkB inh,HIF-2a inh conf,HIF-1a counter,others
O=[N+]([O-])c1ccc(NN=Cc2cccc3ccccc23)nc1,-26.4,-9.8,-71.7,-72.4,-24.6,-21.3,·,·,
O=C(CCCc1ccccc1)NC1CC1,-6.2,0.8,-17.8,-28.2,-11.6,1.5,·,·,
C[C@@H]1CCCCO[C@@H](CN(C)C(=O)C2CCCCC2)[C@@H](C)CN([C@@H](C)CO)C(=O)c2cc(NS(C)(=O)=O)ccc2O1,·,-25.7,·,·,·,·,·,·,
C[C@@H]1CN([C@H](C)CO)C(=O)c2cc(NC(=O)Cc3ccccc3)ccc2O[C@H]1CN(C)Cc1ccccc1,·,-6.8,·,·,·,·,·,·,
O=C(C1CCC1)N1CCCCN2[C@@H](CO)[C@H](c3ccc(-c4cccc(F)c4)cc3)[C@@H]2C1,·,-2.0,·,·,·,·,·,·,
C[C@@H]1CN([C@H](C)CO)C(=O)c2cc(NS(=O)(=O)c3ccccc3)ccc2O[C@@H](C)CCCCO[C@H]1CN(C)Cc1ccc2c(c1)OCO2,·,-2.5,·,·,·,·,·,·,
c1ccc(CNc2nc(NCc3ccccc3)c3ccccc3n2)cc1,33.6,·,104.5*,25.8,26.2,-37.1,·,·,Mdm2 MdmX conf=103.5*
Cc1ccc(-n2nc3c(N4CCC(C(=O)NCc5ccccc5C)CC4)nnc(C)c3c2C)cc1,93.8*,·,88.6*,85.4*,31.8,1.6,20.7,62.1*,
N#Cc1c(N)n(C2CCCCC2)c2nc3ccccc3nc12,11.2,·,39.3,41.7*,20.9,1.8,16.5,76.9*,
COCC(=O)N(C)C[C@@H]1Oc2cc(-c3ccccc3F)ccc2S(=O)(=O)N([C@@H](C)CO)C[C@H]1C,·,1.9,·,·,·,·,·,·,
CN(C)CC(=O)N[C@H]1CC[C@H](CC(=O)NCCN2CCCCC2)O[C@@H]1CO,·,-9.4,·,·,·,·,·,·,
O=C1/C(=C/c2ccccn2)COc2ccccc21,-4.6,10.3,-1.6,-13.9,10.2,13.8,·,·,
CCOc1ccccc1NC(=O)CCC(=O)Nc1ccccc1OCC,-1.9,-9.2,11.2,13.0,4.6,-2.7,·,·,
FC(F)(F)c1cccc(NC(=S)Nc2ccc(Cl)c(Cl)c2)c1,13.6,0.7,24.3,-35.4,-63.5,9.5,·,·,
C=C(CN(C)C)C(=O)c1ccc(OC2OC(COC(C)=O)C(OC(C)=O)C(OC(C)=O)C2OC(C)=O)cc1 (stereo not given),115.0*,83.2*,99.8*,88.6*,98.4*,-6.5,96.1*,105.3*,
COc1ccccc1NC(=O)N[C@@H]1CC[C@H](CCn2cc(-c3ccccc3OC)nn2)O[C@H]1CO,·,2.0,·,·,·,·,·,·,

# Bioassay records from PubChem.
